17 compounds from PubChem BioAssay can be followed below.

Experiment [1] deals with Human papillomavirus type 1a protein E7 (residues 44-93). Nature of the experiment: small molecules binding HPV E7 44-93 – biochemical, small-molecule microarray, residues 44-93, 635 nm fluorescence, primary screen (AID 1108).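 Also: E7 fragment applied at 1 µg/mL in TBST for 1 h at 4 C; score combines spot fluorescence with its signal to noise ratio.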 Particulars: fluorescence 635 nm, higher = more signal.
Experiment [2] can be described thus: hepatitis C replication reporter changes, two-sided – Huh7 cells, luciferase reporter, HCV replication inhibitor project, primary screen (AID 1109).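 Also: huh7 hepatoma cells harbouring a luciferase neomycin HCV replicon reporter; luciferase luminescence as measure of HCV replicon replication; test concentration not given here.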 The settings on record: Huh7 HCV replicon luciferase reporter, 48 h; higher = more signal.
For experiment [3], the target named is Left-right determination factor 2 (Homo sapiens) (UniProt O00292). Nature of the experiment: small molecules binding LEFTY2 protein – biochemical, small-molecule microarray, 635 nm fluorescence scan, primary screen (AID 1110). Particulars: higher = more signal.
Left-right determination factor 2 (Homo sapiens), sequence (O00292 whole entry, looked up): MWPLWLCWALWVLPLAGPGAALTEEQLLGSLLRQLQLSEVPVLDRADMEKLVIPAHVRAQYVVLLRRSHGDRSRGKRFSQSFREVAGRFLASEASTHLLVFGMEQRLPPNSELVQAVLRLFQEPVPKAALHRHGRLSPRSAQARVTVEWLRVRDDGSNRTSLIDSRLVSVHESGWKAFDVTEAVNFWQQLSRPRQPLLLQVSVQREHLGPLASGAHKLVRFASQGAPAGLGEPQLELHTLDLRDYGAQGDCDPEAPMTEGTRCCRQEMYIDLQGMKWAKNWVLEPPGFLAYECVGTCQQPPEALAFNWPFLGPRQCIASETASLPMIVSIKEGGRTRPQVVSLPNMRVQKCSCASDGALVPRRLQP
Experiment [4] has as its target Calmodulin-1 (Homo sapiens) (UniProt P0DP23). In words: small molecules binding calmodulin-1 with EGTA – biochemical, small-molecule microarray, Cy5-labelled CALM1, profiling panel (AID 1111).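 Also: labelled calmodulin applied in Tris saline Tween buffer holding calcium plus EGTA and DTT.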 Particulars: Cy5-CALM1 binding fluorescence, higher = more signal.
The target is the same in experiment [5]. In words: small molecules binding Ca-loaded calmodulin-1 – biochemical, small-molecule microarray, Cy5-labelled CALM1, plus calcium, artefact control for SMM control-protein annotation, profiling panel (AID 1112).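 Also: score merges spot fluorescence with signal to noise from triplicate slides.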 Particulars: Cy5-CALM1 binding fluorescence, higher = more signal.
The nature of experiment [6]: probe aWnt5a binding to arrayed compounds – biochemical, biotinylated probe, 635/667 nm fluorescence, primary screen (AID 1113).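 Also: score merges 667 nm fluorescence intensity with signal-to-noise per printed feature.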 Particulars: small-molecule microarray, higher = more signal.
Experiment [7] can be described thus: probe aShh binding to arrayed compounds – biochemical, biotinylated probe, 635/667 nm fluorescence, primary screen (AID 1114).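 Also: probe is biotin-labelled aShh protein from a stem cell growth factor screen; measures binding of labelled protein to compounds printed on the slide; score merges feature fluorescence at 667 nm with signal-to-noise.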 Particulars: small-molecule microarray, higher = more signal.
The nature of experiment [8]: probe aNog binding to arrayed compounds – biochemical, biotinylated probe, 635/667 nm fluorescence, primary screen (AID 1115).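 Also: probe is biotinylated aNog protein used at 0.15 µg/mL for 1 h at 4 C; z-score combines 667 nm fluorescence of each spot with its signal to noise.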 Particulars: small-molecule microarray, higher = more signal.
In experiment [9] the target is Torsin-1A-interacting protein 1 (Homo sapiens) (UniProt Q5JTV8). In words: compound microarray binding of lysate hLAP1 – cell lysate, small-molecule microarray, COS7 lysate, 635/667 nm fluorescence, primary screen (AID 1116). Particulars: 635 nm fluorescence, higher = more signal.
Torsin-1A-interacting protein 1 (Homo sapiens), sequence (Q5JTV8 whole entry, looked up): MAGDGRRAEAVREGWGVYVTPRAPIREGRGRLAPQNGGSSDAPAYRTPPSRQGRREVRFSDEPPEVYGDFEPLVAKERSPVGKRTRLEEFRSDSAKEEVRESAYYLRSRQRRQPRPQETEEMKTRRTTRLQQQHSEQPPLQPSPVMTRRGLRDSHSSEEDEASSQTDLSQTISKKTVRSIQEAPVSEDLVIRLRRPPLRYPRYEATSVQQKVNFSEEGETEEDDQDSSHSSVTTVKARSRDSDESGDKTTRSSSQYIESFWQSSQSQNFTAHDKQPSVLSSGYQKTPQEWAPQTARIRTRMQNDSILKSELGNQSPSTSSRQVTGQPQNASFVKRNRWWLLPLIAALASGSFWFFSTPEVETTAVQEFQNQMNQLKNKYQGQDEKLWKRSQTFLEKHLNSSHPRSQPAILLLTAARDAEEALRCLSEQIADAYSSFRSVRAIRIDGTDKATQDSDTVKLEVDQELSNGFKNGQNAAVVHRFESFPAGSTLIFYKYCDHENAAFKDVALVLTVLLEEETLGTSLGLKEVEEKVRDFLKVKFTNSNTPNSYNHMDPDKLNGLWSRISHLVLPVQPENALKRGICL
Experiment [10] concerns the target Alpha-bungarotoxin (Bungarus multicinctus) (UniProt P60615). Nature of the experiment: compounds binding labelled alpha-BTX control protein – biochemical, small-molecule microarray, Alexa647 label, 635/667 nm fluorescence, artefact control for SMM control protein annotation, profiling panel (AID 1117). Particulars: alpha-BTX-A647 binding fluorescence, higher = more signal.

Alpha-bungarotoxin (Bungarus multicinctus), sequence (P60615 whole entry, looked up): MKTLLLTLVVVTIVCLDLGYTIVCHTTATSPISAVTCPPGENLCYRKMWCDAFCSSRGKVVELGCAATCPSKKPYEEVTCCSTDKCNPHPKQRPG

On to `COc1ccc([Si](C)(C)[C@@H]2[C@@H](CC(=O)N3Cc4ccccc4C[C@H]3CO)O[C@]3(C(=O)N(Cc4cccc(N5C(=O)c6cccc7cccc5c67)c4)c4ccccc43)[C@H]2C)cc1`, for which the composite z-score in experiment [1] is 1.21; in [3], 0.98; in [4] it was 0.937; in [5], 1.46; in [6] it was -0.0685; in experiment [7], -0.17. The composite z-score in experiment [8] is -0.237; in experiment [9] it was 0.83; in experiment [10], 0.886. Also, the z-score in experiment [2] was -3.68.

Turning to `COC(=O)[C@@]1(Cc2ccc(OC)cc2)[C@@H]2C(=CC(=O)[C@H]2CC(=O)C(=O)N(C)C)CN1C(=O)c1ccccc1`, the composite z-score in [1] was 1.42; in experiment [3] it was -0.195; in experiment [4] it was 2.21; in experiment [5] it was 0.775; in experiment [6], 0.268; in experiment [7], 0.1. Also, the values for the composite z-score in [8], in experiment [9] and in experiment [10] were 2.25, 0.755 and 0.923, respectively. The compound further showed a z-score in experiment [2] of -2.8.

Regarding `O=C1N(Cc2ccccc2)c2ccccc2[C@@H]2OC(c3ccc(OCCCO)cc3)=N[C@]12Cc1ccccc1`, the composite z-score is 1.45 in [1]; 0.0601 in experiment [3]; 1.05 in experiment [4]; -0.338 in experiment [5]; 0.0037 in experiment [6]; 0.138 in experiment [7]. Moreover, the composite z-score in experiment [8] was determined as 0.0705; in experiment [9], 0.685; in experiment [10], 0.807. The compound further gave a z-score in experiment [2] of -2.69.

As to `Cc1ccc(S[C@]2(C(=O)NCCCN(C)C)CC(=O)N(C3CCCCC3)[C@@H]2c2ccc(CO)cc2)cc1`, the composite z-score in [1] was -0.246; in [3], -0.992; in experiment [4] it was -0.596; in [5], -0.677; in experiment [6] it was -0.129; in experiment [7] it was -0.0035. Further, the values for the composite z-score in experiment [8], in experiment [9] and in experiment [10] were -0.255, -0.549 and -0.123, respectively. In [2], the z-score was -2.51.

With `C=CCOC(=O)[C@H]1[C@@H]2C(=O)O[C@@H](c3ccccc3)[C@@H](c3ccccc3)N2[C@@H](c2ccc(OCCOC(=O)[C@H]3C[C@H]4C(=O)N[C@@H](CC(C)C)C(=O)N4[C@H]3c3cccc(OCCO)c3)cc2)[C@]12C(=O)Nc1ccc(I)cc12`, the composite z-score was 1.31 in experiment [1]; 1.08 in [3]; 0.621 in experiment [4]; 0.0537 in experiment [5]; -0.168 in [6]; -0.0769 in experiment [7]. The composite z-score in experiment [8] is -0.141; in experiment [9], -0.302; in experiment [10], 0.473. The compound also displayed a z-score in experiment [2] of -1.51.

For `CC(C)(C)N1CC=CC23O[C@@H]4C=CCOC(=O)[C@@H]4[C@H]2C(=O)N(CCCCCCO)[C@@H]3C1=O` (stereo not given in full), the composite z-score in experiment [1] is -1.38; in [3], -0.84; in experiment [4], -0.243; in experiment [5], -0.123; in experiment [6], -0.206; in [7] it was -0.291. For the same compound, the figures for the composite z-score in experiment [8], in [9] and in [10] were -0.357, -0.252 and -0.348, respectively. Moreover, the z-score in experiment [2] was determined as 0.397.

Consider `CC(C)C[C@@H]1NC(=O)[C@@H]2C[C@H](C(=O)NCCCCN(C)C)[C@H](c3cccc(OCCO)c3)N2C1=O`, for which the composite z-score in [1] is 0.314; in [3] it was -0.113; in experiment [4], 0.0053; in [5] it was -0.0276; in experiment [6], -0.221; in [7] it was -0.138. The composite z-score in experiment [8] was -0.313; in [9], -0.249; in experiment [10] it was -0.555. Moreover, the z-score in experiment [2] is -0.138.

In the case of `COCC1=C2[C@@H](CCc3ccccc3)OB(O)C[C@@H]2[C@@H]2C(=O)C=CC(=O)[C@@H]2C1`, the composite z-score in experiment [1] was 1.01; in experiment [3] it was 0.363; in experiment [4], 1.03; in experiment [5] it was 0.344; in experiment [6] it was -0.101; in experiment [7], 0.0684. Also, the results for the composite z-score in [8], in experiment [9] and in [10] were 0.26, 0.236 and 1.43, respectively. Further, in experiment [2], the z-score is -2.08.

As for `COc1ccc([Si](C)(C)[C@@H]2[C@@H](CC(=O)N3Cc4ccccc4C[C@H]3CO)O[C@]3(C(=O)N(C)c4ccccc43)[C@H]2C)cc1`, the composite z-score in experiment [1] was 0.215; in [3], 0.812; in experiment [4], 0.617; in [5] it was -0.0353; in experiment [6] it was 0.0102; in experiment [7], 0.123. Further, the composite z-score in experiment [8] was -0.0692; in experiment [9], 0.907; in experiment [10], 0.794. Moreover, in [2], the z-score is -4.84.

With `O=C1OCCC=C[C@H]2OC34C=CCN(Cn5nnc6ccccc65)C(=O)[C@H]3N(CCCCCCO)C(=O)[C@@H]4C12` (stereo not given in full), the composite z-score is -0.607 in experiment [1]; -1.51 in experiment [3]; -0.204 in [4]; 0.646 in experiment [5]; -0.208 in experiment [6]; -0.179 in experiment [7]. Further, the values for the composite z-score in experiment [8], in experiment [9] and in experiment [10] were -0.142, -0.0637 and -1.27, respectively. In experiment [2], this compound yielded a z-score of 0.333.

Regarding `O=C1N(Cc2ccccc2)Cc2ccccc2[C@@H]2OC(c3ccc(OCCCO)cc3)=N[C@]12CCS(=O)(=O)c1ccccc1`, the composite z-score in experiment [1] was 1.4; in [3], 0.347; in experiment [4], 0.729; in [5], 0.264; in experiment [6], -0.0758; in experiment [7], 0.265. Besides, the composite z-score in [8] was -0.319; in experiment [9], -0.0362; in experiment [10], 1.37. Moreover, the z-score in experiment [2] is -1.84.

Take `CCCCCCc1nc(C2CC2)cc2c1[Si](C(C)C)(C(C)C)O[C@H]2c1ccccc1`: the composite z-score in experiment [1] was -1.1; in experiment [3] it was 0.359; in [4] it was -0.806; in experiment [5], -0.852; in experiment [6], -0.154; in [7] it was -0.157. Besides, the composite z-score was -0.422 in experiment [8], -0.186 in experiment [9] and -0.271 in experiment [10]. Moreover, the z-score in experiment [2] is -0.0742.

As for `COc1cccc(/C=C/C=O)c1`, the composite z-score is 0.105 in experiment [1]; 0.402 in experiment [3]; 0.0577 in experiment [4]; -0.363 in experiment [5]; 0.185 in experiment [6]; 0.218 in experiment [7]. Besides, the composite z-score in experiment [8] was -0.354; in [9], 0.185; in experiment [10], -0.124. Besides, in experiment [2], the z-score was -0.56.

As to `COC(=O)C(CC#Cc1ccc2c(c1)[C@]1(C(=O)N2)[C@H](c2ccccc2OCCO)N2[C@H](c3ccccc3)[C@H](c3ccccc3)OC(=O)[C@H]2[C@@H]1C(=O)NC[C@H](O)c1ccccc1)C(=O)OC`, the composite z-score in experiment [1] is 1.39; in [3] it was 0.261; in experiment [4], 0.0614; in experiment [5] it was -0.316; in experiment [6], 0.285; in experiment [7], 2.44. In addition, the composite z-score in [8] amounted to 0.108; in experiment [9], 2.19; in [10], 0.971. Besides, the z-score in experiment [2] was -2.08.

`COc1cc2c(cc1O)C(C)N(Cc1ccc([N+](=O)[O-])o1)CC2` (stereo not given): the composite z-score in [1] was 1.28; in experiment [3], 0.0215; in [4], 2.21; in experiment [5], 1.21; in experiment [6], 0.138; in [7], -0.153. In addition, the composite z-score in experiment [8] is -0.335; in [9], 0.961; in experiment [10] it was 1.95. For the same compound, in experiment [2], the z-score was -0.616.

Turning to `O[C@@H](Cc1ccccc1)[C@@H](/C=C/C1CC1)N(CC#Cc1ccccc1)Cc1cccc(Cl)c1`, the composite z-score was -0.55 in experiment [1]; -1.61 in experiment [3]; -0.738 in experiment [4]; 0.352 in experiment [5]; -0.275 in experiment [6]; -0.147 in [7]. The results for the composite z-score in [8], in experiment [9] and in experiment [10] were -0.196, -0.565 and -0.0369, respectively. In [2], the z-score is -1.52.

Regarding `COCCOC(=O)N1C(=O)[C@@]2(c3cc(C#Cc4ccc(OC)cc4)ccc31)[C@H](c1ccccc1OCCO)N1[C@H](c3ccccc3)[C@H](c3ccccc3)OC(=O)[C@H]1[C@@H]2C(=O)N1CCCCCCC1`, the composite z-score in [1] worked out at 1.03; in experiment [3], 1.17; in experiment [4] it was 2.84; in experiment [5], 1.6; in experiment [6], 1.26; in experiment [7], 2.59. The composite z-score in experiment [8] came to 3.38; in [9] it was 5.26; in [10] it was 1.8. This compound also had a z-score in [2] of -1.36.
